Among the data in PubChem BioAssay (NCI) are growth inhibition values, retold here.

The nature of experiment [1]: NCI Yeast Anticancer Drug Screen. Data for the rad50 strain (AID 155).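 Further: 0% = growth of vehicle-only cultures of the same strain.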 The following applies: S. cerevisiae rad50 strain growth inhibition, active compounds read high. The method, boiled down: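 Yeast carrying a defined DNA repair defect were exposed to test compounds, and growth was compared with vehicle-treated controls to give percent inhibition.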
A short description of experiment [2]: NCI Yeast Anticancer Drug Screen. Data for the mec2-1 strain (AID 157). The following applies: S. cerevisiae mec2-1 strain, active compounds read high. The method, boiled down:
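Vehicle-treated cultures served as reference for growth inhibition of compound-exposed mec2-1 yeast.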

Experiment [3] is described as follows: NCI Yeast Anticancer Drug Screen. Data for the sgs1 mgt1 strain (AID 161).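 Further: 0% = growth of cultures given vehicle only.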 The following applies: S. cerevisiae sgs1 mgt1 strain, active compounds read high. The method, boiled down:
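Genetically altered yeast, compound exposure, growth inhibition relative to vehicle.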

The nature of experiment [4]: NCI Yeast Anticancer Drug Screen. Data for the cln2 rad14 strain (AID 165).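 Further: 0% = growth equal to vehicle treated cultures.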 The following applies: S. cerevisiae cln2 rad14 strain, active compounds read high. The method, boiled down: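 Each compound was tested on cln2 rad14 yeast. Inhibition of growth was calculated against vehicle-exposed controls.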
The nature of experiment [5]: NCI Yeast Anticancer Drug Screen. Data for the bub3 strain (AID 167). The following applies: S. cerevisiae bub3 mutant strain, active compounds read high. Summed up: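 Compounds were applied to a genetically altered yeast strain carrying a cell-cycle control defect. Growth inhibition was scored against vehicle-treated controls.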
Experiment [6] can be described thus: NCI Yeast Anticancer Drug Screen. Data for the mlh1 rad18 strain (AID 175). The following applies: S. cerevisiae mlh1 rad18 strain growth inhibition, active compounds read high. Summed up:
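Vehicle-treated cultures served as the reference for growth inhibition in a yeast strain carrying DNA damage repair alterations exposed to each compound.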

[7] abbreviates: at 5.0 µM (retest, dose inferred, filed as 0.5).
The mark [8] stands for this setting: at 50.0 µM (retest, dose inferred, filed as 5.0).

Each structure is given as a SMILES string. Compounds without any hit were thinned out: in the full panel of roughly 79,000, 15% have a hit. A number with no mark means an inactive call. The source made the active and inactive calls. No stated cut-off is given here; in the data, active means growth inhibition above about 70%; inactive means the rest. Where a SMILES comes first, the peptide text is derived from it. The star is where a group is joined. Cbz = O=C(OCc1ccccc1)*

Regarding `Oc1ccc(Br)cc1C=Nc1c(NC2CCCCC2)oc2ccc(Br)cc12`, the growth inhibition is -4% in experiment [1] (setting [7]); 9% in experiment [1] (setting [8]); -9.35% in experiment [1] (at 50.0 µM); 3% in experiment [2] (setting [7]); -2% in experiment [2] (setting [8]); 39.4% in experiment [2] (at 50.0 µM). Also, the growth inhibition in experiment [3] (setting [7]) was 11%; in experiment [3] (setting [8]) it was 22%; in experiment [3] (at 50.0 µM), 41.8%; in experiment [4] (setting [7]), -18%; in experiment [4] (setting [8]), 0%; in experiment [4] (at 50.0 µM), 37%. The growth inhibition in experiment [5] (setting [7]) is -12%; in experiment [5] (setting [8]), 43%; in experiment [5] (at 50.0 µM), 53.4%; in experiment [6] (setting [7]), -4%; in experiment [6] (setting [8]), 29%; in experiment [6] (at 50.0 µM) it was 50.5%.
On to `CC(=C/c1ccccc1)/C=C1/NC(=S)N(/C=C2\C(=O)Oc3ccccc3C2=O)C1=O`, for which the growth inhibition in experiment [1] (setting [7]) was -13%; in experiment [1] (setting [8]), 28%; in experiment [1] (at 50.0 µM), 98.1% (active); in experiment [2] (setting [7]), -8%; in experiment [2] (setting [8]), 41%; in experiment [2] (at 50.0 µM) it was 98.7% (active). In addition, the growth inhibition in experiment [3] (setting [7]) is -16%; in experiment [3] (setting [8]), 28%; in experiment [3] (at 50.0 µM), 89.1% (active); in experiment [4] (setting [7]) it was -28%; in experiment [4] (setting [8]), 34%; in experiment [4] (at 50.0 µM) it was 98.5% (active). The growth inhibition in experiment [5] (setting [7]) was -24%; in experiment [5] (setting [8]), 11%; in experiment [5] (at 50.0 µM) it was 98.5% (active); in experiment [6] (setting [7]), -7%; in experiment [6] (setting [8]), 12%; in experiment [6] (at 50.0 µM), 98.5% (active).
As to `CCOC(=O)CNC(=O)CNC(=O)CNC(=O)OCc1ccccc1` (Cbz-Gly-Gly-Gly-OEt), the growth inhibition is -9% in experiment [1] (setting [7]); -3% in experiment [1] (setting [8]); 7.6% in experiment [1] (at 50.0 µM); -11% in experiment [2] (setting [7]); -3% in experiment [2] (setting [8]); -0.7% in experiment [2] (at 50.0 µM). Further, the growth inhibition in experiment [3] (setting [7]) is -7%; in experiment [3] (setting [8]), 4%; in experiment [3] (at 50.0 µM) it was -12.2%; in experiment [4] (setting [7]), -62%; in experiment [4] (setting [8]), -4%; in experiment [4] (at 50.0 µM) it was 38.5%. Moreover, the growth inhibition was -7% in experiment [5] (setting [7]); 42% in experiment [5] (setting [8]); 13.8% in experiment [5] (at 50.0 µM); 1% in experiment [6] (setting [7]); -13% in experiment [6] (setting [8]); 14.2% in experiment [6] (at 50.0 µM).
For the molecule `CC(C)(C)CC(C)(C)c1ccc(Oc2ccc([N+](=O)[O-])cc2S(=O)(=O)O)cc1`, the growth inhibition in experiment [1] (setting [7]) was -2%; in experiment [1] (setting [8]), 21%; in experiment [1] (at 50.0 µM), 14.8%; in experiment [2] (setting [7]), -6%; in experiment [2] (setting [8]), -1%; in experiment [2] (at 50.0 µM) it was 0.05%. Further, the growth inhibition in experiment [3] (setting [7]) was -1%; in experiment [3] (setting [8]), 32%; in experiment [3] (at 50.0 µM) it was 64.5%; in experiment [4] (setting [7]), 4%; in experiment [4] (setting [8]), -4%; in experiment [4] (at 50.0 µM), -23.4%. For the same molecule, the growth inhibition in experiment [5] (setting [7]) is -2%; in experiment [5] (setting [8]), -13%; in experiment [5] (at 50.0 µM), 5.45%; in experiment [6] (setting [7]), 5%; in experiment [6] (setting [8]) it was 26%; in experiment [6] (at 50.0 µM), 24.7%.
In the case of `COc1ccc(-c2nnc(C)nc2-c2ccc(OC)cc2)cc1`, the growth inhibition in experiment [1] (setting [7]) is 3%; in experiment [1] (setting [8]), -1%; in experiment [1] (at 50.0 µM), 22.1%; in experiment [2] (setting [7]), -1%; in experiment [2] (setting [8]), 7%; in experiment [2] (at 50.0 µM), 1.2%. Moreover, the growth inhibition was 3% in experiment [3] (setting [7]); 19% in experiment [3] (setting [8]); 23.2% in experiment [3] (at 50.0 µM); -6% in experiment [4] (setting [7]); -1% in experiment [4] (setting [8]); 17.6% in experiment [4] (at 50.0 µM). The growth inhibition in experiment [5] (setting [7]) is 14%; in experiment [5] (setting [8]) it was 41%; in experiment [5] (at 50.0 µM), 81.6% (active); in experiment [6] (setting [7]), 0%; in experiment [6] (setting [8]), 2%; in experiment [6] (at 50.0 µM), 13.2%.
Consider `CC1CCC(C(O)(C(=O)O)C2CCC(C)CC2)CC1` (configuration not stated), for which the growth inhibition in experiment [1] (setting [7]) was 23%; in experiment [1] (setting [8]) it was 30%; in experiment [1] (at 50.0 µM), 37.9%; in experiment [2] (setting [7]), 26%; in experiment [2] (setting [8]), 39%; in experiment [2] (at 50.0 µM) it was 19.3%. Moreover, the growth inhibition in experiment [3] (setting [7]) was 34%; in experiment [3] (setting [8]) it was 61%; in experiment [3] (at 50.0 µM) it was 10.2%; in experiment [4] (setting [7]), 78% (active); in experiment [4] (setting [8]) it was 57%; in experiment [4] (at 50.0 µM), 47.6%. For the same molecule, the growth inhibition in experiment [5] (setting [7]) was 25%; in experiment [5] (setting [8]), -73%; in experiment [5] (at 50.0 µM), 49.1%; in experiment [6] (setting [7]) it was 15%; in experiment [6] (setting [8]) it was 23%; in experiment [6] (at 50.0 µM), 49.7%.
For `O=CC1(c2ccc(Cl)cc2)NC(=O)NC1=O` (configuration not stated), the growth inhibition in experiment [1] (setting [7]) was -1%; in experiment [1] (setting [8]), 1%; in experiment [1] (at 50.0 µM), 3.45%; in experiment [2] (setting [7]) it was -1%; in experiment [2] (setting [8]), -3%; in experiment [2] (at 50.0 µM) it was -1.7%. For the same molecule, the growth inhibition in experiment [3] (setting [7]) is 2%; in experiment [3] (setting [8]) it was 2%; in experiment [3] (at 50.0 µM), -9.45%; in experiment [4] (setting [7]), 3%; in experiment [4] (setting [8]) it was -14%; in experiment [4] (at 50.0 µM) it was 83% (active). Further, the growth inhibition in experiment [5] (setting [7]) is -1%; in experiment [5] (setting [8]), -1%; in experiment [5] (at 50.0 µM), -10.3%; in experiment [6] (setting [7]) it was -5%; in experiment [6] (setting [8]), -4%; in experiment [6] (at 50.0 µM) it was 3.35%.
On to `Cc1nc(Nc2ccc(Cl)cc2)sc1C(=O)NNC(=O)C(=O)NN`, for which the growth inhibition was 3% in experiment [1] (setting [7]); 3% in experiment [1] (setting [8]); 80.5% (active) in experiment [1] (at 50.0 µM); -19% in experiment [2] (setting [7]); -8% in experiment [2] (setting [8]); 59.5% in experiment [2] (at 50.0 µM). For the same molecule, the growth inhibition in experiment [3] (setting [7]) is -13%; in experiment [3] (setting [8]), 9%; in experiment [3] (at 50.0 µM), 61.8%; in experiment [4] (setting [7]) it was -31%; in experiment [4] (setting [8]) it was -10%; in experiment [4] (at 50.0 µM) it was 64.5%. Further, the growth inhibition in experiment [5] (setting [7]) was -26%; in experiment [5] (setting [8]) it was -5%; in experiment [5] (at 50.0 µM), 41.1%; in experiment [6] (setting [7]) it was -45%; in experiment [6] (setting [8]), -32%; in experiment [6] (at 50.0 µM) it was 69.5%.
`O=S(=O)(c1ccccc1)C1CN=NC1c1ccccc1` (configuration not stated): the growth inhibition in experiment [1] (setting [7]) is 4%; in experiment [1] (setting [8]), 79% (active); in experiment [1] (at 50.0 µM) it was 84.2% (active); in experiment [2] (setting [7]), -16%; in experiment [2] (setting [8]) it was 97% (active); in experiment [2] (at 50.0 µM), 97.7% (active). The growth inhibition in experiment [3] (setting [7]) was -7%; in experiment [3] (setting [8]), 98% (active); in experiment [3] (at 50.0 µM), 73.6% (active); in experiment [4] (setting [7]) it was -2%; in experiment [4] (setting [8]), 69%; in experiment [4] (at 50.0 µM), 93.5% (active). Moreover, the growth inhibition in experiment [5] (setting [7]) is 6%; in experiment [5] (setting [8]), 98% (active); in experiment [5] (at 50.0 µM), 87.8% (active); in experiment [6] (setting [7]) it was 30%; in experiment [6] (setting [8]), 97% (active); in experiment [6] (at 50.0 µM), 97% (active).
